# Screening results (PubChem)
# Only a selection was taken, and hits are over-represented in it overall.
# Glioma ERSR ind: induces the endoplasmic reticulum stress response in human glioma cells | U87-MG GRP78 promoter luciferase reporter, 16 h | Potency, µM, without a hit: at the highest dose activation, actives largely listed as activators | 420,000 compounds, 0.02% hits; note: series mostly up to about 76 µM; % of control where 0% means no effect; nearly all actives have a fitted effect of over 35% in size
#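 Stably transfected U87-MG human glioma cells carrying a GRP78-based luminescent sensor were seeded at 1000 cells/well, pin-dosed with compounds and incubated 16 h. Luciferase reagent was then added, and end-point luminescence was read after 10 min at room temperature.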
# 12-LOX inh: inhibitors of human 12S-lipoxygenase ALOX12; P18054; purified 12hLO, xylenol orange hydroperoxide absorbance; Potency, µM (top dose mostly 108 µM), without a hit: top-dose activity change, negative = inhibition, actives largely listed as inhibitors; 580,000 compounds, 1.1% hits; note: % is set by controls: 0 for no effect and ±100 for the full control effect
#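 Hydroperoxide product was detected by ferrous iron/xylenol orange as the 573 to 405 nm absorbance ratio. Arachidonic acid at 40 uM (final) was turned over for 30 min at room temperature by 150 nM human 12hLO, pH 7.0 Hepes buffer, after 15 min compound preincubation.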
# G9a inh: inhibitors of human histone lysine methyltransferase G9a | Q96KQ7 | G9a H3K9 monomethylation, AlphaScreen, 2 h | Potency, µM (highest dose often 102 µM), for inactives: at the highest dose activity, negative = inhibition, actives largely listed as inhibitors | 350,000 compounds, 8.8% hits; note: % is set by controls: 0 for no effect and ±100 for the full control effect; nearly all actives have a fitted effect of over 75% in size
# Target sequence (Q96KQ7 913-1193 limits assumed): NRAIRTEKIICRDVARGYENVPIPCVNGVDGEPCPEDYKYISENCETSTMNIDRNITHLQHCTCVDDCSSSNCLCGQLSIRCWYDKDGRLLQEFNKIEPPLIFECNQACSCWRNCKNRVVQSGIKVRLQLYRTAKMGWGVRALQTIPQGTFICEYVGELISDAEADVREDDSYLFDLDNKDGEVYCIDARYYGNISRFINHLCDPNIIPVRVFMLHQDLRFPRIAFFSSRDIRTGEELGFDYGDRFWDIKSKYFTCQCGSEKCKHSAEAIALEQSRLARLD
#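 Signal arises when biotinylated H3K9 peptide, once monomethylated, bridges streptavidin donor and antibody-captured acceptor beads. Enzyme at 20 nM was preincubated 15 min with test compounds; peptide 500 nM and SAM 20 uM then reacted for 2 h.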
# VDR inh: vitamin D3 receptor (human) inhibition. Potency, µM, inactives show max response, negative = inhibition, actives largely listed as inhibitors. VDR-SRC2-3 peptide fluorescence polarization, 2 h. 400,000 compounds, 0.93% hits. P11473; note: % is set by controls: 0 for no effect and ±100 for the full control effect
# Target sequence (P11473 whole entry, looked up): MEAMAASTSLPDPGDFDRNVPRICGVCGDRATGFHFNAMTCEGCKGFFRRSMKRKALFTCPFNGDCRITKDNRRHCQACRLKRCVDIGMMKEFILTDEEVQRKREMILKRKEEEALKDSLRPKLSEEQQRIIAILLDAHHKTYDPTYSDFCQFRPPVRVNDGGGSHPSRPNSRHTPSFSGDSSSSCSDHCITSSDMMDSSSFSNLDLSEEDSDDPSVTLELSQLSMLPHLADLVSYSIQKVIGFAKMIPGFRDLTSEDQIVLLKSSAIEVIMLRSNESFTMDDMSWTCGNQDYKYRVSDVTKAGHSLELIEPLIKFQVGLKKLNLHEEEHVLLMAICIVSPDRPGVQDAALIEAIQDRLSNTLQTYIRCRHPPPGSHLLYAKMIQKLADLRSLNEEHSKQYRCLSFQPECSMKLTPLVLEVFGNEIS
#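 Measured by FP: displacement of SRC2-3 coactivator peptide from VDR by library compounds, following a two-hour ambient incubation.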
# Sfp inh: blocks B. subtilis Sfp PPTase activity; Q9F4F7; Biochemical Sfp PPTase activity, qHTS; Potency, µM, inactives show largest response in the series, negative = inhibition, usual class: inhibitors; 310,000 compounds, 3.5% hits; AID 1490;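 note: the enzyme is Sfp with the accession as filed and its product quenches rhodamine fluorescence; 0% = enzyme reaction without inhibitor and -100% = no enzyme wells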
#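 Reaction rates are the 30-min fluorescence difference (ex 525, em 598 nm) in wells containing 15 nM Sfp, 5 uM rhodamine-CoA and 12.5 uM BHQ-2-YbbR at pH 7.6 with 10 mM MgCl2.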
# * = called active by the depositor; ? = inconclusive; . = no result given; ! = not active in a repeat; [ ] = remark or other dose. Calls come from the whole dose curve; as a rule, active = well fitted curve in the direction sought with a large enough effect; inconclusive = small, poorly fitted or top-dose-only effect, or another doubt; inactive = no such curve, though single readings can be large; an effect the other way counts as inactive or inconclusive. Potency is the fitted concentration of half-maximal effect.
SMILES,Glioma ERSR ind,12-LOX inh,G9a inh,VDR inh,Sfp inh
CCn1c(CCl)nc2cc(S(=O)(=O)N3CCOCC3)ccc21,2%,-22%,.,-14%,.
COc1ccc(C)cc1C(=O)NCCc1c[nH]c2ccccc12,.,6%,.,.,.
O=C(Nc1ccccc1)Nc1nnc(SCC(=O)N2CCCCC2)s1,-4%,-24%,?,-4%,.
CCOC(=O)CNC(=O)CN1CCCN(S(=O)(=O)c2ccc(Br)s2)CC1,-8%,?,50µM*,-6%,-21%
COc1ccccc1CN(Cc1ccccc1OC)[C@H]1C[C@@H](Cc2cc(CN3CCOCC3)on2)C1(C)C,.,-15%,.,.,.
O=S(=O)(Nc1ccc2nc(-c3ccc(Br)o3)[nH]c2c1)c1ccccc1,.,.,3%[12.7 µM],.,50µM*
CCOc1ccccc1Nc1nnc(SCC(=O)Nc2nc(-c3ccc(OC)cc3)cs2)s1,1%,14%,8.9µM*,8%,8%
Cn1c(=O)c2[nH]c(N/N=C(/C#N)C(N)=O)nc2n(C)c1=O,-3%,.,14µM*,0%,56µM*
O=c1c2c3c(sc2n2cnnc2n1-c1ccccc1)N(Cc1ccccc1)CCC3,-4%,.,13µM*,?,?
COc1ccc(NC(=O)Cn2cccc2-c2nc(-c3ccccc3)no2)c(OC)c1,.,-16%,.,.,.
CCOc1ccc(CN(C)C(=O)c2nn(Cc3ccccc3)c(=O)c3ccccc23)cc1OC,.,-21%,.,.,.
CCOC(=O)C(=Cc1ccc(F)cc1)C(=O)OCC,.,.,.,.,-7%
CC(C)CC(=O)N1CCOCC12CCN(CCCc1ccccc1)CC2,.,37%[176 µM],.,.,.
O=C(Nc1ccc(-c2nc3ccccc3o2)c(O)c1)c1ccccc1I,.,0%,.,.,.
CCCc1cc(=O)oc2cc(OC(C)C(=O)NCc3ccc(S(N)(=O)=O)cc3)ccc12 (centres undefined),.,-8%,.,.,.
Cc1ccc(/C=C2\SC(=S)N(NS(=O)(=O)c3ccc(C)cc3)C2=O)cc1,-1%,35µM*,.,8%,-4%
O=C(Nc1ccncc1)c1cccc(S(=O)(=O)N2CCN(c3ccc(F)cc3)CC2)c1,-5%,3%,?,-4%,.
COc1cc(CCC(=O)OCC(=O)c2ccc(Cl)cc2)cc(OC)c1OC,.,14%,.,.,.
Cc1cccc(-c2cc3nc(C)cc(NCCCN(C)C)n3n2)c1,-1%,5%,-36%[59 µM],5%,16%
c1ccc(C2=Nn3c(nnc3-c3ccco3)SC2)cc1,-1%,?,32µM*,-2%,50µM*
CCCCn1c(N)c(N(CCC(C)C)C(=O)C2CCCC2)c(=O)[nH]c1=O,-3%,7%,20µM*,-5%,.
Cc1ccc(OCc2cc(=O)n3c(-c4ccccc4)csc3n2)cc1,2%,-18%,5%[59 µM],0%,.
CC1=CC(C)(C)Nc2ccc(OC(=O)C(C)N3C(=O)c4ccccc4C3=O)cc21 (centres undefined),-16%,0%,10µM*,-5%,3%
O=C(Nc1ccc(N2CCCCC2)cc1)c1cccnc1Cl,3%,-29%,50µM*,0%,-9%
Cn1cc(CN2CCC(C(=O)NC(c3ccc(F)cc3)c3ccc4ccccc4n3)CC2)c2ccccc21 (centres undefined),-12%,45µM*,.,.,.
SMILES,Glioma ERSR ind,12-LOX inh,G9a inh,VDR inh,Sfp inh
CC(C)(C)c1cc(NC(=O)CS(=O)(=O)c2ccc(F)cc2)on1,.,-18%,.,.,.
C(=Nc1ccc(Nc2ccccc2)cc1)c1ccc2ccccc2c1,-1%,.,1.6µM*,-7%,45µM*
O=C(CSc1nc2ccccc2s1)NC1CCCC1,-4%,157%,22µM*,8%,-7%
OC(CNCCc1ccc(Cl)cc1)COc1ccc2ccccc2c1 (centres undefined),-12%,-18%,-32%,1%,32µM*
Cc1ccc(-c2nc(COc3ccccc3F)co2)cc1,.,26%,.,.,.
CCC1CCCCN1S(=O)(=O)c1cc(-c2csc(C)n2)ccc1C (centres undefined),.,-28%,.,.,.
CCC(C)NC(=O)c1ccccc1-c1ncc(-c2ccc(F)cc2)o1 (centres undefined),.,41%,.,.,.
Fc1ccccc1CSc1nc2ccccc2[nH]1,-2%,0%,50µM*,-11%,4%
COc1ccccc1/C=C/C(=O)NNC(=O)c1cc(C)oc1C,-3%,22%,-32%,?,.
O=C(c1ccccc1Oc1ccccc1)N1CCC(c2nc3ccccc3o2)CC1,.,13%,.,.,.
CN(C)NC1CCS(=O)(=O)C1 (centres undefined),1%,?,10µM*,17%,-19%
CCOc1cc(/C=C/C(=O)c2ccc(C)cc2)cc(Cl)c1O,.,22µM*,.,.,.
COC(=O)c1c(-c2ccc(C)cc2)csc1NC(=O)c1c(-c2ccccc2)noc1C,.,-17%,?,.,-4%
CN1CCc2nc(SCC(=O)Nc3ccc(OC(F)(F)F)cc3)c(C#N)c(-c3cccs3)c2C1,-5%,?,-17%[59 µM],?,50µM*
CCN1CC2=C(OC(N)=C(C#N)C2c2cccs2)/C(=C\c2cccs2)C1 (centres undefined),-3%,-21%,45µM*,17%,?
Cc1ncoc1C(=O)N1CC(c2noc(C3CCCN3CC3CC3)n2)C1 (centres undefined),.,47%,.,.,.
Cc1nc2cc(NC(=O)c3ccc(Cl)c(Cl)c3)ccc2o1,.,-12%,.,.,.
Cc1cccc(NC(=O)c2ccc(-c3ccccc3[N+](=O)[O-])o2)c1,-2%,13%,-4%[0.501 µM],-4%,50µM*
CCOC(=O)CC(NC(=O)c1cc2cccc(OC)c2oc1=O)c1cccc([N+](=O)[O-])c1 (centres undefined),1%,?,32µM*,?,50µM*
CC(C)c1ccc(C2C(C#N)=C(N)N3C(=C2C#N)Sc2ccccc23)cc1 (centres undefined),.,.,35µM*,.,-18%
CSc1nc(N)c2ncn([C@@H]3O[C@H](COP(=O)(O)OP(=O)(O)O)C(O)[C@H]3O)c2n1 (some centres undefined),-1%,.,9.5µM*,2%,.
Cc1nn(-c2ccccc2[N+](=O)[O-])c(C)c1[C@@H]1C=C[C@@H](NC(=O)Nc2cccc(C#N)c2)C1,.,1%,.,.,.
CO/N=C(\c1nonc1N)N1CCN(c2ccc([N+](=O)[O-])cc2Cl)CC1,-6%,-11%,.,7%,-21%
COc1ccc2oc(C(=O)Nc3ccccc3N3CCOCC3)c(C)c2c1,2%,0%,45µM*,29%,.
CCCCNC(=O)c1cccc2c1CCN2C(=O)Nc1ccccc1,.,51%,.,.,.
CCNc1nc(NCC)n2c(SCC(=O)Nc3ccc(F)cc3)nnc2n1,-4%,-22%,?,-8%,.
